# PTHR1 agonist: activates the human parathyroid hormone receptor PTHR1 | Potency, µM (titrated, usually from 115 µM), inactives show at the top dose activation, most hits filed as activators | HEK293 GP2 PTHR1 cells, GloSensor cAMP luminescence, 1 h | 410,000 compounds, 0.075% hits | AID 743266 | Q03431; also: potency is read from the fitted curve at half-maximal effect; nearly all actives have a fitted effect of over 55% in size
# Target sequence (Q03431 whole entry, looked up): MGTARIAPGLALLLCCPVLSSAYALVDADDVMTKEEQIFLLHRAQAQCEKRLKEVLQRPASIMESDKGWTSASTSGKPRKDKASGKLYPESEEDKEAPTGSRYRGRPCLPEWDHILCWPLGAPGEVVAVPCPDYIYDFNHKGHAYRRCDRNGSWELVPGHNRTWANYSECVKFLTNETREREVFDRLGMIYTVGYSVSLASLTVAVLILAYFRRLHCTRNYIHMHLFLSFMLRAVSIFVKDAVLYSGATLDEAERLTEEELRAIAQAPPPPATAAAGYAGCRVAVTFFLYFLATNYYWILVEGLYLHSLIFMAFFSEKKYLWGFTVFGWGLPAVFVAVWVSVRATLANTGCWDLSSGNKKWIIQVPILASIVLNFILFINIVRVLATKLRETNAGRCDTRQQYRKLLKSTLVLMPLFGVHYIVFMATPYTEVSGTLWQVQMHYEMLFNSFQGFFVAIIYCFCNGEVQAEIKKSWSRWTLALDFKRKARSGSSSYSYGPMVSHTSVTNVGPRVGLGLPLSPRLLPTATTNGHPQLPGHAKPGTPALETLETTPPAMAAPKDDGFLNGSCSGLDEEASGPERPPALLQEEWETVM
#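 HEK-293-derived GP2 cells expressing PTHR1 and a GloSensor cAMP reporter, 3,000/well, plated overnight, given luciferin plus IBMX (each 0.5 mM as added) for 1 h at 37 °C, then compound for 1 h at 37 °C. Luminescence was read after 15 min at room temperature.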
# NPSR antag: antagonists of human neuropeptide S receptor cAMP signaling; Q6W5P4; Potency, µM (top dose mostly 38.3 µM), inactives show at the top dose activity change, negative = inhibition, most hits filed as inhibitors; 220,000 compounds, 1% hits; CHO-NPSR cells, cAMP TR-FRET, antagonist mode; also: potency is read from the fitted curve at half-maximal effect; % is scaled to controls: 0 for no effect and ±100 for the full control effect; nearly all actives have a fitted effect of over 50% in size
# GLP1R cytotox: cytotoxicity counter-screen for GLP-1 receptor inverse agonists | HEK293 cAMP-luciferase reporter cells, luminescence, 24 h | Potency, µM (series often up to 38.3 µM), without a hit: at the top dose activity change, negative = inhibition, actives largely listed as inhibitors | 410,000 compounds, 0.13% hits;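 also: loss of luciferase light is scored as toxicity; potency is read from the fitted curve at half-maximal effect; % is scaled to controls: 0 for no effect and ±100 for the full control effect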
#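 A 23 nL compound transfer followed 12 hours of cell culture at 37 deg C; exposure then lasted 24 hr. Luciferase assay detection reagent was dispensed and plates read for luminescence after a 12 min room-temperature wait.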
# RXFP1 antagonist: RXFP1 (human) relaxin receptor antagonism | HEK293-RXFP1, relaxin-stimulated cAMP HTRF, 30 min; hits give low values | activity change, negative = inhibition, % at 57.5 µM | 350,000 compounds, 0.59% hits;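 active = activity change of -60% or lower, but not beyond a set lower limit; inconclusive = change between -60% and -40%, or beyond the set limit; inactive = change above -40%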; also: % is scaled to controls: 0 for no effect and ±100 for the full control effect
# RXFP1 ag: agonists of human relaxin receptor RXFP1; Q9HBX9; HEK293T-RXFP1 cAMP TR-FRET, 30 min; response scale: percent of porcine relaxin response, buffer zero; Potency, µM (titrated, usually from 57.5 µM), for the others: top-dose activation, hits mostly activators; 370,000 compounds, 0.3% hits; also: potency is read from the fitted curve at half-maximal effect; % is scaled to controls: 0 for no effect and ±100 for the full control effect; nearly all actives have a fitted effect of over 60% in size
#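 HEK293 cells stably expressing RXFP1, treated 30 min at 37C with compounds plus PDE4 inhibitor Ro 20174; cAMP measured by HTRF TR-FRET. Normalized to buffer and 29 nM porcine relaxin; EC50 by Hill fit.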
# TSHR antagonist: blocks TSH signaling through the human TSH receptor; 330,000 compounds, 0.2% hits; TSHR-expressing cells, TSH-stimulated cAMP HTRF, 2 h; hits give low values; activity change, negative = inhibition, % at 11.5 µM;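 active = activity change below a set negative limit, meaning inhibition stronger than a set level, cut at about -70% in these data; inconclusive = activity change between two set negative limits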; also: % is scaled to controls: 0 for no effect and ±100 for the full control effect
#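 TSHR-expressing cells were treated with compounds, then stimulated with TSH at EC80 (4nM final) for 2 hours at 37 deg C. Cellular cAMP was measured by HTRF competition between lysate cAMP and cAMP-d2 for a cryptate-labelled anti-cAMP antibody.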
# The depositor's hits bear a star; i = inactive; u = inconclusive; x = no result given; [ ] = dose if it differs, or a comment. Only a selection was taken, and hits are over-represented in it overall. Unless noted, calls follow the shape of the dose curve; as a rule, active = well fitted curve in the direction sought with a large enough effect; inconclusive = small, poorly fitted or top-dose-only effect, or another doubt; inactive = no such curve, though single readings can be large; an effect the other way counts as inactive or inconclusive.
SMILES,PTHR1 agonist,NPSR antag,GLP1R cytotox,RXFP1 antagonist,RXFP1 ag,TSHR antagonist
Cc1nn(CCC(=O)NNC(=S)Nc2ccc(F)cc2)c(C)c1Br,i,-22.8%,-24.4%,1.1,-0.6%,-1.0
COc1ccc([C@H]2C[C@H](n3cc(C4CC4)nn3)[C@@H](O)CN2CC2CCCCC2)cc1,-54.2%,x,u,-5.9,x,x
O=C(C1=C(c2ccccc2)C(=O)c2ccccc2C1=O)c1ccccc1,-13.4%,u,u,13.5,-0.7%,8.0
CCCCCCCCOc1ccccc1C(=O)Nc1ccc(C(=O)OCC[N+](C)(CC)CC)cc1,x,x,x,-19.0,x,x
O=C(CCS(=O)(=O)c1ccccc1)N(CCCN1CCOCC1)c1nc2c(F)cccc2s1,-21.7%,x,10µM*,-74.5*,0.8%,-6.1
CC/C(=N/O)C(=O)c1ccc(Br)cc1,-0.6%,-7.7%,0.6%,-87.7*,-0.6%,-0.3
O=C1c2ccccc2C2=Nc3ccccc3SC(c3cccc(F)c3)C12 (stereo not drawn),-24.7%,u,7.94µM*,-15.9,4.1%,29.7
CCOC(=O)CCS(=O)(=O)c1nc(-c2ccccc2)cc(C(F)(F)F)n1,-94.4%,7.94µM*,u,x,0.8%,u
CN1Cc2c(N3CCOCC3)nc3sc(C(=O)c4ccc(Br)cc4)c(N)c3c2CC1(C)C,i,12.6µM*,23.5%,-16.0,0.4%,10.4
COc1ccc(CN(C)C(=O)CNC(=O)c2sc3ccccc3c2Cl)c(OC)c1,-42.1%,x,1.9%,-3.0,x,x
O=C(NCc1ccco1)c1ccc2nc3sc4c(c3c(=O)n2c1)CCCC4,x,10µM*,x,x,20.1%,10.8
O=C(Cn1cc(/C=C\[N+](=O)[O-])c2ccccc21)Nc1ccccc1,-28.4%,12.6µM*,u,-105.2*,-0.3%,11.5
CC1(C)CC(=O)C2=C(C1)c1c(ccc3ccccc13)NC2c1cc([N+](=O)[O-])cc([N+](=O)[O-])c1O (stereo not drawn),-40.8%,28.8%,u,-72.3*,0.2%,-22.0
COc1cc(NC(=O)CC(C)S(=O)(=O)c2cc3c4c(c2)CCN4C(=O)CC3)cc(OC)c1 (stereo not drawn),i,x,-1.6%,x,2.1%,x
CCCCNC(=O)c1sc(=S)n2c1[nH]c(=O)c1ccc(C(=O)NCCc3ccc(OC)c(OC)c3)cc12,-34.6%,x,-26.3%,4.9,1.0%,-37.0
Cc1ccc(-n2[nH]c(C)c(/C=N/Nc3ccc([N+](=O)[O-])cc3[N+](=O)[O-])c2=O)cc1,-54.1%,-55.8%,-16.5%,-73.9*,-1.0%,u
CCOc1ccccc1NC1=CC(=O)CC(c2ccccc2)C1 (stereo not drawn),-4.9%,1.26µM*,-40.9%,8.9,2.9%,-7.1
CCSc1ccccc1C(=O)Nc1ccc(-c2nc3ccccc3s2)c(O)c1,9.1%,x,1.4%,-8.7,26.5%,x
Fc1ccccc1NC(=S)N/N=C/c1ccccc1Br,-5.5%,-29.3%[46.1 µM],5.62µM*,-3.7,-0.6%,6.4
CCCOc1ccc(-c2nn(-c3ccccc3)cc2/C=C2\SC(N)=NC2=O)cc1,i,3.98µM*,-0.3%,-9.6,24.2%,25.8
Cc1ccc(-c2c(C(=O)N3CCN(c4cccc(C)c4)C(C)C3)oc(=O)c3ccccc23)cc1 (stereo not drawn),-30.4%,x,-0.6%,x,0.1%,x
CCc1ccccc1NC(=O)Nc1ccc2c(c1)N(CC)C(=O)c1ccccc1S2,-7.9%,x,-16.0%,-10.8,u,x
CCOC(=O)Nc1ccc2c(c1)N(C(=O)CN(CC)CC)c1ccccc1CC2,i,x,u,-7.4,0.0%,11.5
CN(C)CCCNc1cc(C(C)(C)C)nc2c(-c3ccccc3)cnn12,i,u,u,-60.5*,-0.1%,3.1
CC(C)C(=O)N1CCN(c2ccc(NC(=O)c3ccc([N+](=O)[O-])o3)cc2Cl)CC1,-24.8%,3.16µM*,u,-21.1,5.4%,-34.3
SMILES,PTHR1 agonist,NPSR antag,GLP1R cytotox,RXFP1 antagonist,RXFP1 ag,TSHR antagonist
CCc1ccc(CNC(=O)c2cc(-c3ccc(Br)s3)nc3ccccc23)cc1,u,x,0.6%,-9.6,u,x
CN(C)S(=O)(=O)c1cccc(NC(=S)Nc2cccc3cnccc23)c1,-35.9%,14.3%,-6.3%,-71.4*,-4.7%,9.6
N=c1n(CCN2CCCCC2)c2ccccc2n1CC(=O)c1ccc(Cl)c(Cl)c1,-5.2%,u,u,u,-1.1%,9.8
c1ccc(Nc2nc(N3CCCC3)nc(N3CCOCC3)n2)cc1,-7.6%,x,x,x,x,x
CCN(CC)C(=O)CSc1nc2c(sc(=S)n2-c2ccccc2)c(=O)n1Cc1ccco1,i,10µM*,-29.4%,-34.4,0.0%,-11.4
COc1ccc(OC)c(NC(=O)c2cc3n(n2)C(C(F)(F)F)CC(c2ccc4c(c2)OCO4)N3)c1 (stereo not drawn),-4.8%[57.5 µM],-12.8%[46.1 µM],5.3%,-21.9,0.2%,-11.5
O=C(O)[C@H](O)[C@@H](O)[C@H](O[C@@H]1O[C@H](CO)[C@H](O)[C@H](O)[C@H]1O)[C@H](O)CO,x,x,x,-6.2,x,x
CCCC1(C)C(C#N)(C#N)C1(C#N)C#N,x,x,x,x,x,-24.1
CC(C)CCOc1ccccc1Cn1c(=O)sc2ccccc21,-10.5%,x,2.8%,u,-1.8%,x
CN(C)c1ccc(CNC(=O)CN2C(=O)CCn3nc(-c4cn(C)c5ccccc45)cc32)cc1,i,x,-2.1%,-3.5,0.8%,x
COc1cccc(C2NC(=S)NC3=C2CCc2ccccc23)c1 (stereo not drawn),-2.1%,-10.4%[46.1 µM],3.98µM*,x,-0.5%,-16.7
CC(C)(C)C1CCC(CC2=C(O)c3ccccc3C(=O)C2=O)CC1 (stereo not drawn),x,x,x,-13.3,x,x
CCOC(=O)/C(=C\c1cccnc1)C(=O)c1cc(C(C)=O)c(Nc2ccccc2)s1,-94.9%,3.16µM*,u,x,-1.6%,-36.7
N#CC1C(=O)c2ccccc2C1c1ccccc1 (stereo not drawn),-22.6%,x,u,-92.0*,x,x
COc1cc(C2C=C(C34CC5CC(CC(C5)C3)C4)NC(=S)N2)cc(OC)c1OC (stereo not drawn),i,10µM*,u,-7.3,3.3%,-14.0
CC(=O)Nc1ccc(S(=O)(=O)Nc2cc(C)on2)cc1,x,x,x,10.5,x,x
C=CCn1c(=N)c(S(=O)(=O)c2ccc(C)c(C)c2)cc2c(=O)n3ccccc3nc21,-17.0%,x,3.9%,6.3,2.3%,-3.9
CCC(C(=O)O)c1ccc(N2Cc3ccccc3C2=O)cc1 (stereo not drawn),x,x,x,-13.2,x,x
O=C(c1cc(Cl)nc2ccccc12)N1CCN(S(=O)(=O)c2cccc(C(F)(F)F)c2)CC1,-11.6%,x,-2.9%,-77.2*,-0.7%,8.4
COc1ccc(NC(=O)CCNS(=O)(=O)c2ccc3c(c2)CC(C)N3C(C)=O)cc1 (stereo not drawn),i,x,-1.6%,-1.8,0.4%,-91.9*
Oc1nc(Nc2ccc(F)cc2)sc1/C=C1\C=Nc2ccccc21,-13.2%,u,-27.1%,-104.0*,2.4%,-23.8
COCCn1nnnc1C(c1cc2ccc(OC)cc2[nH]c1=O)N1CCN(C2CCCCC2)CC1 (stereo not drawn),-4.0%[57.5 µM],-23.7%[46.1 µM],-20.7%,-3.1,2.3%,20.0

# Screens deposited in PubChem by National Center for Advancing Translational Sciences (NCATS).
